Assay [1] relates to TRPC4 beta (transient receptor potential cation channel C4), mouse. In words: activators of mouse TRPC4 channel, confirmation, cell-based, Fluo4 calcium, HEK293 TRPC4beta/mu-opioid, duplicates, 10 µM (AID 2426;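 active = fluorescence ratio normalized to control raised more than 50% in primary screen plus both repeat runs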;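 as to activation: percent rise of integrated ratio over buffer wells lacking compound which define 0%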). The conditions noted are these: Fluo4 calcium fluorescence, at 10 µM; hits give high values.
The subject of assay [2] is transient receptor potential cation channel C4 beta (TRPC4), mouse. In words: activators of mouse TRPC4 channel, confirmation, cell-based, second round, Fluo4, HEK293 TRPC4beta/mu-opioid, 1 µM (AID 2461).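 As to activation: 0% = wells without test compound as baseline of integrated fluorescence ratio.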 The conditions noted are these: Fluo4 calcium fluorescence, at 1 µM; hits give high values.
Assay [3] concerns TRPC4 (transient receptor potential cation channel C4 beta), mouse. In words: positive allosteric modulators of mouse TRPC4, confirmation, cell-based, second round, Fluo-4, HEK293 TRPC4beta/mu-opioid, 1 µM (AID 2554;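 active = primary screen hit whose fluorescence ratio, in both repeats, exceeds the weak agonist control mean by 3 SD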). Conditions: DAMGO EC20, Fluo-4 calcium flux, at 1 µM; hits give high values.
Assay [4] relates to TRPC4 beta (transient receptor potential cation channel C4), mouse. Nature of the assay: positive allosteric modulators of mouse TRPC4, confirmation, cell-based, Fluo-4, HEK293 TRPC4beta/mu-opioid (AID 2555;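 active = primary screen hit whose calcium fluorescence ratio, in both repeats, exceeds the weak agonist control mean by 3 SD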). The conditions noted are these: DAMGO EC20, Fluo-4 calcium flux, at 10 µM; hits give high values.
For assay [5], the target named is Short transient receptor potential channel 4 (Mus musculus) (UniProt Q9QUQ5). Nature of the assay: inhibitors of mouse TRPC4 channel, confirmation, cell-based, Fluo4, HEK293 TRPC4beta/mu-opioid (AID 2636;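 active = calcium signal cut by more than 3 SD below the full-agonist control yet still positive, in both repeats and the earlier primary screen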). The conditions noted are these: DAMGO, Fluo4 calcium flux, at 10 µM; hits give high values.
Assay [6] has the same target. Nature of the assay: inhibitors of mouse TRPC4 channel, confirmation, cell-based, second round, Fluo4, HEK293 TRPC4beta/mu-opioid, 1 µM (AID 2637;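 active = calcium signal ratio cut to more than 3 SD under the fully stimulated control mean yet still positive, in both repeats and the primary screen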). Conditions: Fluo4 calcium flux, DAMGO, at 1 µM; hits give high values. (A change in cytosolic calcium serves as a functional read-out for many receptors and channels.)
The target is the same in assay [7]. Nature of the assay: TRPC4 positive allosteric modulators, dose response, cell-based, HEK293 TRPC4/mu-opioid, Fluo-4 calcium, EC20 DAMGO (AID 434941;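 active = earlier screen potentiator hit that boosts the TRPC4 ion channel at some dose, with a dose response; inactive = no potentiation, no dose response, or not a prior hit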;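 also: calcium entry triggered by an EC20 dose of DAMGO at the co-expressed mu-opioid receptor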).
The target is the same in assay [8]. Nature of the assay: mouse TRPC4 channel inhibitors, dose response, cell-based, HEK293 TRPC4/mu-opioid, Fluo-4 calcium (AID 434942;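 active = primary screen inhibitor hit that blocks the TRPC4 channel at some tested dose, yielding a dose curve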).
Assay [9] has as its target Short transient receptor potential channel 6 (Mus musculus) (UniProt Q61143). Nature of the assay: inhibition of mouse TRPC6 channel, confirmation, selectivity assay for TRPC4 inhibitor project, cell-based, HEK293, membrane potential dye, duplicate (AID 434948;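 active = active in primary screen and both duplicates, each dropping signal beyond three positive-control SD with fluorescence still positive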). Conditions: HEK293 TRPC6, membrane potential dye fluorescence, at 10 µM, stimulated with maximal-effect acetylcholine; hits give high values.

Assay [10] has the same target. In words: activation of mouse TRPC6 channel, confirmation, selectivity assay for TRPC4 activator project, cell-based, HEK293, membrane potential dye, duplicate (AID 434950;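 active = membrane potential signal rise above negative control mean plus 3 SD in both duplicates, also active in the earlier TRPC4 screen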;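 as to activation: 0% = buffer only wells and 100% = acetylcholine maximal-effect wells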). The conditions noted are these: HEK293 TRPC6, membrane potential fluorescence, at 10 µM; hits give high values.
For assay [11] the target is unchanged. In words: TRPC6 potentiation by TRPC4 potentiator hits, confirmation, selectivity assay for TRPC4 potentiator project, HEK293 cells, membrane potential dye, duplicate (AID 434952;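 active = compound raising the membrane signal above positive-control mean plus 3 SD in both repeats, and a primary screen hit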). Conditions: HEK293 TRPC6, membrane potential dye fluorescence, at 10 µM, maximal acetylcholine added after compound; hits give high values.
The target in assay [12] is Short transient receptor potential channel 4 (Mus musculus) (UniProt Q9QUQ5). In words: calcium flux activators in TRPC4/5HT1a cells, counter-screen for TRPC4 activator project, cell-based, second counter screen, HEK293 TRPC4/5HT1a, Fluo-4 (AID 434977;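 active = calcium signal rise above buffer-control mean plus 5 SD in both duplicates, and also a hit in the primary screen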;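 as to activation: plate controls were assay buffer for no effect and maximal serotonin response for full effect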). The conditions noted are these: Fluo-4 calcium flux, at 10 µM; hits give high values.
Assay [13] in a line: calcium flux inhibitors in TRPC4/5HT1a cells, confirmation, counter-screen for TRPC4 inhibitor project, cell-based, second counter screen, HEK293 TRPC4/5HT1a, Fluo-4 (AID 434978;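 active = primary screen active whose calcium signal fell more than 3 SD beyond the full-serotonin control mean in both duplicate plates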;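 also: serotonin given first at submaximal then at maximal dose after compound preincubation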). Conditions: Fluo-4 calcium flux, at 10 µM, serotonin added to trigger calcium flux; hits give high values.
For assay [14], the system named is TRPC4 (mouse), co-expressed with 5HT1a in HEK293. In words: calcium flux potentiators in TRPC4/5HT1a cells, confirmation, counter-screen for TRPC4 potentiator project, cell-based, second counter screen, HEK293 TRPC4/5HT1a, Fluo-4 (AID 434979;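 active = signal rise over 3 SD above mean of control wells given weak agonist, in both repeats and first screen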). The conditions noted are these: Fluo-4 calcium flux, at 10 µM, serotonin added at its EC20 dose; hits give high values.
The nature of assay [15]: calcium flux activation in mu-opioid HEK293 cells, confirmation, counter-screen for TRPC4 activator project, cell-based, HEK293 mu-opioid receptor line (AID 449723;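 active = hit in primary screen, with calcium signal over 5 SD above buffer well mean in both duplicates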;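 also: counter screen cells carry the mu-opioid receptor alone and lack TRPC4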). The conditions noted are these: Fluo-4 calcium fluorescence, at 10 µM; hits give high values.
A short description of assay [16]: calcium flux enhancement in mu-opioid HEK293 cells, confirmation, counter-screen for TRPC4 allosteric potentiator project, cell-based, HEK293 mu-opioid receptor line (AID 449724;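 active = calcium signal rise more than 3 SD above the low-dose agonist control mean, in both duplicate plates and the primary screen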;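 also: HEK293 cells carrying mu-opioid receptor only with no TRPC4 channel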). The conditions noted are these: Fluo-4 calcium flux, at 10 µM, compound added before EC20 DAMGO stimulus; hits give high values.

In PubChem BioAssay one finds activation, outcome and potentiation data, which are given here for 15 compounds.

For part of these data: Results with a measured potency or affinity are listed apart. Activity calls are given as the source filed them.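 The calls were made as follows, unless noted: active = primary screen active and over 50% activation in each of two duplicate runs; inactive = the rest.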

Sequence of Short transient receptor potential channel 4 (Mus musculus) (Q9QUQ5 whole entry, looked up): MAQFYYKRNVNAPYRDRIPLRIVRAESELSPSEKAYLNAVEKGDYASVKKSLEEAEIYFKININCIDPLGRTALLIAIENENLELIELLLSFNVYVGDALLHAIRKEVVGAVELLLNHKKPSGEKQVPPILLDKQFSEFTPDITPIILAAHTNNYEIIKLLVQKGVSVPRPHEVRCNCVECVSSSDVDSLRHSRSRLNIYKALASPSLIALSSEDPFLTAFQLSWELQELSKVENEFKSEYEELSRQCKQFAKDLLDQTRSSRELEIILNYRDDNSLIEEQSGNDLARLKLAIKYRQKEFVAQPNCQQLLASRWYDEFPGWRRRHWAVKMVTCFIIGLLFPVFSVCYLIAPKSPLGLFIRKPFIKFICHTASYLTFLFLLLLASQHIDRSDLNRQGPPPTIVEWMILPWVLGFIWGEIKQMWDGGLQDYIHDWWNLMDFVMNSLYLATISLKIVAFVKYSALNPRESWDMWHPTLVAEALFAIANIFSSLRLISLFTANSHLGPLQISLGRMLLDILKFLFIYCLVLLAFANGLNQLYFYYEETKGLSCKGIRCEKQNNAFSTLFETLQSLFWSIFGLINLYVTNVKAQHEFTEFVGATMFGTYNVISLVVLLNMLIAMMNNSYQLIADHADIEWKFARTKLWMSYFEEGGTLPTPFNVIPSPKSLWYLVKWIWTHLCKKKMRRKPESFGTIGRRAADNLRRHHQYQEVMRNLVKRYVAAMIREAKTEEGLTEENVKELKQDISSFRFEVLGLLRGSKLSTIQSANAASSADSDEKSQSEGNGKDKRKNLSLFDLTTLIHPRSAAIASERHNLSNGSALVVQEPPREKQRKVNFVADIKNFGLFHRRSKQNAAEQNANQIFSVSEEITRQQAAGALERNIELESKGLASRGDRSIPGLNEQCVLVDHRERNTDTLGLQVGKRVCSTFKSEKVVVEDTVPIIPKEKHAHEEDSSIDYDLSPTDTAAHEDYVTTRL
Sequence of Short transient receptor potential channel 6 (Mus musculus) (Q61143 whole entry, looked up): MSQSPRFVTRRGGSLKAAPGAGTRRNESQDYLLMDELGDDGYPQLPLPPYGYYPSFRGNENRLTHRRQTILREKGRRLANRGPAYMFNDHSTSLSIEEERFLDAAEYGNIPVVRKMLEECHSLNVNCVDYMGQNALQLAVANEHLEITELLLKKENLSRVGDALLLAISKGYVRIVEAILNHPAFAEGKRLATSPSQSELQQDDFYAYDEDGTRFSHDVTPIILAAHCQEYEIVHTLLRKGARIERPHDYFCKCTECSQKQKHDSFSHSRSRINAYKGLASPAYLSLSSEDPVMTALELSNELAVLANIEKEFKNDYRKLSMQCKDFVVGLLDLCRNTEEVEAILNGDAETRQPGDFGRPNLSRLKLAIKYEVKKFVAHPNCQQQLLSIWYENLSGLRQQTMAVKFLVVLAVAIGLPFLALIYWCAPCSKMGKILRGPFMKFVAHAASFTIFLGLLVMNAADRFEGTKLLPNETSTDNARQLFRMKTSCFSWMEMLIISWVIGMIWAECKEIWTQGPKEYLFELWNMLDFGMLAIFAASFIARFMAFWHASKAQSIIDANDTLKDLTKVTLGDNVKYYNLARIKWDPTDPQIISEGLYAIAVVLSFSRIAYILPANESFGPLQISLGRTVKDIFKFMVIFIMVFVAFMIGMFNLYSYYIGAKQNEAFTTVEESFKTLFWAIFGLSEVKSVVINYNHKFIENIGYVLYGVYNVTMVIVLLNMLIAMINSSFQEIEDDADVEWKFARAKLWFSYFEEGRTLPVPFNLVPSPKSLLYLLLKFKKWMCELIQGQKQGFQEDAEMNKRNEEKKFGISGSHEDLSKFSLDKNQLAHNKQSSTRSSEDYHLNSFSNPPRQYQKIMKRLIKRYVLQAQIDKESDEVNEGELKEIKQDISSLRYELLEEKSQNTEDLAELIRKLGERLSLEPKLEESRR

As to `CCCN(CCC)CCCNC(=O)c1cc2c(-c3ccc(OC)c(OC)c3)nn(C)c2s1`, the results for the activation in assay [1], in assay [2] and in assay [12] were 97% (active), 78% (active) and 38.6% (active), respectively. The result in [3], in assay [4], in assay [5], in assay [6], in assay [7] and in assay [8] was inactive. In addition, the call in assay [9], in [10], in assay [11], in [13], in [14] and in [15] was inactive. Moreover, the result in assay [16] was inactive.
For the compound `CCOC(=O)C1(CC2CC2)CCN(Cc2cnc(-c3ccccc3C)nc2)CC1`, the outcome in [1], in [2], in assay [3], in [4], in assay [5] and in assay [6] was inactive. Also, the outcome in [7], in assay [8], in [9], in assay [11], in assay [12] and in [13] was inactive. For the same compound, the outcome in [14], in assay [15] and in assay [16] was inactive. The activation in assay [10] was 59.5% (active).
As to `COc1ccc2c(Cl)c(-c3nnc(SCC(=O)c4ccccc4)n3C)sc2c1`, the result in assay [1], in [2], in assay [3], in [4], in assay [5] and in [6] was inactive. Also, the outcome in assay [7], in [8], in assay [9], in [11], in [12] and in [13] was inactive. Further, the result in assay [14], in assay [15] and in assay [16] was inactive. For the same compound, the activation in [10] is 35.5% (active).
Take `CCn1c(=O)c(C(=O)NNC(=O)c2ccccc2F)c(O)c2ccccc21`: the activation is 126% (active) in assay [1], 111% (active) in [12] and 34% (active) in assay [15]. Moreover, the result in [2], in assay [3], in [4], in assay [5], in [6] and in assay [7] was inactive. For the same compound, the result in assay [8], in assay [9], in assay [10], in assay [11], in assay [13] and in assay [14] was inactive. For the same compound, the outcome in assay [16] was inactive.
As for `Cc1cccc(C(=O)OC2CCCN(C)C2)c1C` (stereo not given), the figures for the activation in [1], in [10] and in assay [12] were 76% (active), 60.5% (active) and 20% (active), respectively. The outcome in assay [2], in assay [3], in assay [4], in assay [5], in [6] and in [7] was inactive. The outcome in assay [8], in assay [9], in [11], in [13], in assay [14] and in assay [15] was inactive. Further, the result in assay [16] was inactive.
As for `CN1C(CC(=O)Nc2ccc(Br)cc2)c2ccccc2CC1(C)C` (stereo not given), the figures for the activation in [1], in assay [10] and in [12] were 97% (active), 28.5% (active) and 7.45% (active), respectively. The outcome in [2], in [3], in [4], in assay [5], in [6] and in [7] was inactive. For the same compound, the result in assay [8], in assay [9], in [11], in [13], in [14] and in [15] was inactive. The result in assay [16] was inactive.
For `CCC(=O)N1CCc2cc(Br)cc(S(=O)(=O)NCCCN(C)Cc3ccccc3)c21`, the activation was 116% (active) in assay [1], 65% (active) in assay [2], 55% (active) in [10] and 33.1% (active) in [12]. Also, the result in assay [3], in assay [4], in assay [5], in assay [6], in assay [7] and in [8] was inactive. The compound was classed as inactive in [9], in assay [11], in [13], in [15] and in assay [16]. Moreover, in assay [14], the potentiation is 26.2% (active).
For `COc1cc(OC)cc(C(=O)NC(=S)NNC(=O)Cc2cccs2)c1`, the activation in [1] was 101% (active); in assay [12] it was 58.2% (active); in assay [15], 20.6% (active). Besides, the result in assay [2], in assay [3], in assay [4], in assay [5], in assay [6] and in [7] was inactive. Besides, the outcome in assay [8], in assay [9], in assay [10], in assay [11], in assay [13] and in assay [14] was inactive. In addition, the result in assay [16] was inactive.
Take `Cc1ccc(NC(=O)NCC(c2ccccc2)N(C)C)cc1` (stereo not given): the values for the activation in assay [1], in assay [2] and in assay [10] were 107% (active), 136% (active) and 38.5% (active), respectively. Moreover, the outcome in assay [3], in assay [4], in [5], in assay [6], in assay [7] and in [8] was inactive. Further, the call in [9], in assay [11], in assay [12], in assay [13], in assay [14] and in [15] was inactive. In assay [16], the outcome was inactive.
Take `Cc1cc(CSC(=N)N)c(CSC(=N)N)cc1C`: the figures for the activation in [1], in [2] and in assay [12] were 178% (active), 67% (active) and 46% (active), respectively. The outcome in assay [3], in assay [4], in assay [5], in [6], in assay [7] and in [8] was inactive. The outcome in assay [9], in assay [10], in assay [11], in assay [13], in assay [14] and in [15] was inactive. The outcome in assay [16] was inactive.
Consider `c1ccc(Cn2nnnc2C(c2cccnc2)N2CCN(C3CCCCC3)CC2)cc1` (stereo not given), for which the activation in assay [1] was 115% (active); in assay [10] it was 47.5% (active); in assay [12], 32.6% (active). The outcome in [2], in assay [3], in assay [4], in assay [5], in assay [6] and in [7] was inactive. In addition, the result in assay [8], in [9], in [11], in [13], in assay [14] and in assay [15] was inactive. Moreover, the result in assay [16] was inactive.
Take `Cc1onc(-c2ccccc2Cl)c1C(=O)N1CCN(C/C=C/c2ccccc2)CC1`: the activation in [1] is 190% (active); in assay [10], 38.5% (active). The outcome in assay [2], in assay [3], in assay [4], in [5], in assay [6] and in assay [7] was inactive. The result in [8], in [9], in assay [11], in assay [12], in assay [13] and in assay [14] was inactive. Besides, the outcome in assay [15] and in assay [16] was inactive.
Regarding `CC1CC(C)CN(CCCNS(=O)(=O)c2cc(Br)cc3c2N(C(=O)C2CC2)CC3)C1` (stereo not given), the activation in assay [1] was 139% (active); in assay [2] it was 114% (active); in assay [10], 30% (active); in assay [12] it was 64.6% (active). Moreover, the result in [3], in [4], in [5], in [6], in assay [7] and in [8] was inactive. The compound was called inactive in [9], in assay [11], in assay [13], in [14], in assay [15] and in [16].
In the case of `O=C(NCCc1cnc[nH]1)c1ccc(-c2ccccc2)cc1`, the activation in assay [1] is 109% (active); in [10] it was 59% (active); in assay [12], 17.5% (active). Further, the result in assay [2], in assay [3], in assay [4], in [5], in assay [6] and in assay [7] was inactive. Moreover, the result in [8], in assay [9], in [11], in [13], in assay [14] and in assay [15] was inactive. Also, in [16], the result was inactive.
Regarding `CC(=O)n1cc([C@H]2C=C(C(=O)NCc3ccccc3)O[C@@H](OCc3ccc(CO)cc3)C2)c2ccccc21`, the result in assay [1], in assay [2], in assay [3], in assay [4], in assay [5] and in assay [6] was inactive. The result in assay [7], in assay [8], in [9], in assay [10], in assay [11] and in assay [12] was inactive. Besides, the result in [13], in [14], in assay [15] and in [16] was inactive.
